Screening data: PubChem, National Center for Advancing Translational Sciences (NCATS)
HepG2 viability – counter-screen for TGF-b inhibitors: cytotoxicity in HepG2 cells; HepG2 CAGA-GFP viability, ATP luminescence, 18 h; Potency, µM (series often up to 46.1 µM), most hits filed as cytotoxic; 0.76% of 410,000 active; AID 588856
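CellTiter-Glo luminescence gave cytotoxicity after 18 hours at 37 degrees C. The cells were HepG2 CAGA-GFP in 1% FBS DMEM, stimulated with 500 pg/mL TGF-beta after compound addition. %Activity was normalised to no-cell wells (complete cell-killing) and DMSO (no toxicity), and curves were fitted and classified.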
VP16 counter – Gal4-VP16 reporter inhibition counter-screen | Potency, µM (highest dose often 53.6 µM), usual class: inhibitors | 3.5% of 310,000 active | Drosophila S2 Gal4-VP16 UAS-luciferase, luminescence, 20 h;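 also: Gal4-VP16 expression switched on by copper sulfate through the metallothionein promoter; nearly all actives have a fitted effect of over 50% in size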
TGFb SMAD3 inh – TGF-b pathway inhibition; HepG2 CAGA-GFP TGF-b/SMAD3 reporter, GFP fluorescence, 18 h; TGF-beta stimulated, 500 pg/mL final; Potency, µM (doses to about 46.1 µM), actives largely listed as inhibitors; 1.2% of 410,000 active; AID 588855; also: nearly all actives have a fitted effect of over 65% in size
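Cell-based qHTS in HEPG2 carrying a CAGA-GFP Smad reporter; compounds added before 500 pg/mL final TGF-beta, 18 h incubation at 37 degrees C, GFP fluorescence quantified per cell by imaging cytometry.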
ATXN2 expr inh – reduces ATXN2 reporter expression in HEK-293 cells. HEK-293 ATXN2-luciferase reporter, luminescence, 24 h. Potency, µM (series often up to 57 µM), most hits filed as inhibitors. 0.72% of 360,000 active; also: nearly all actives have a fitted effect of over 55% in size
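qHTS (up to 57 uM final) was run with 24 h compound exposure of reporter cells at 37 °C. Each well was multiplexed: SteadyGlo luminescence measured ATXN2-luciferase expression after a fluorogenic Gly-Phe-AFC viability readout (25 uM final).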
RORg inh – ROR gamma (mouse) transcription inhibition. P51450. Drosophila S2 Gal4-RORgamma UAS-luciferase reporter, 20 h. Potency, µM (top dose mostly 53.6 µM), most hits filed as inhibitors. 5.4% of 310,000 active; also: nearly all actives have a fitted effect of over 60% in size
Target sequence (P51450 whole entry, looked up, the tested form may be a part): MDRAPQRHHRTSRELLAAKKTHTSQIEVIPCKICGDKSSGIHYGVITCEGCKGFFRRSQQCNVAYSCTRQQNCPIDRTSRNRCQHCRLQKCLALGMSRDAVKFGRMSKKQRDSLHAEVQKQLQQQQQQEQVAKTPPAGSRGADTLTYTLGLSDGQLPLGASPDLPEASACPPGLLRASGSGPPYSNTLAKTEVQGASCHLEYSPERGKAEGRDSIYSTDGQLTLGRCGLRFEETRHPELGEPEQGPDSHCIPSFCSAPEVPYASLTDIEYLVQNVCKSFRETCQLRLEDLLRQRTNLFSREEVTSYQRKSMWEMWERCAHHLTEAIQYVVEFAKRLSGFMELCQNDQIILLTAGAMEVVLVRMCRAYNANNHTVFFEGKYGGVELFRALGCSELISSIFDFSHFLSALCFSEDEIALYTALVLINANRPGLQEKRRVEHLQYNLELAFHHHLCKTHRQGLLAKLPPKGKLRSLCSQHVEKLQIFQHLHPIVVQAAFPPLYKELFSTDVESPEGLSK
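ROR gamma transcriptional activity was tracked as Gal4-UAS luciferase output in stably transfected Drosophila Schneider cells, with compound added 1 hr before 700 uM copper sulfate induction and a 20 hr ambient-temperature incubation.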
S2 tox – reduces viability in counter-screen for ATXN expression inhibitors; S2 cells (HEK-293 line with an ATXN2-luciferase reporter) viability, CellTiter-Fluor protease fluorescence, 24 h; Potency, µM (titrated, usually from 56.7 µM), most hits filed as cytotoxic; 0.49% of 400,000 active; also: nearly all actives have a fitted effect of over 40% in size
Numbers stand for hits; n = inactive; u = inconclusive; x = no result shown; ! = a repeat was not active; [ ] = dose if it differs, or a comment. This is a sample that favours compounds with a hit; in the whole collection about 6.3% have one here. Calls follow the shape of the dose curve; as a rule, active = well fitted curve in the direction sought with a large enough effect; inconclusive = small, poorly fitted or top-dose-only effect, or another doubt; inactive = no such curve, though single readings can be large; an effect the other way counts as inactive or inconclusive.

SMILES | HepG2 viability | VP16 counter | TGFb SMAD3 inh | ATXN2 expr inh | RORg inh | S2 tox
CC(C)(C)C(=O)[C@@H]1[C@@H]2C(=O)N(Cc3ccccc3)C(=O)[C@@H]2[C@H]2c3ccccc3C=CN12 | x | u | x | x | 11.2µM | x
CS(=O)(=O)c1ccc(C(=O)OCc2nnc(-c3ccccc3)o2)cc1[N+](=O)[O-] | n | 13µM | u | u | 16µM | u
O=C(NCCN1CCC(n2c(=O)[nH]c3ccccc32)CC1)c1cccc(Cl)c1 | x | x | x | n | x | n
N#CCCn1cc(/C=N/O)c(-c2ccc(-c3ccccc3)cc2)n1 | n | n | n | n | n | n
COc1ccc(-c2nc3ccccc3c(=O)n2CCOc2c(C)cccc2C)cc1 | n | n | n | n[11.3 µM] | n | x
Cc1ccc2c(c1)c(=O)c1ccccc1n2CCCC(=O)Nc1ccc(Cl)c(Cl)c1 | n | x | u | n | x | n
CCOc1ccc(NC(=S)N=Nc2c(O)[nH]c3ccccc23)cc1 | 8.9µM | 5µM | 7.9µM | n | 2.2µM | u
O=C(NC1CCCCC1)c1ccc(CSc2nc3cccnc3n2Cc2ccccc2)cc1 | n | x | n | n | x | u
O=C(NC(=S)Nc1ccc(CN2CCOCC2)cc1)c1ccc([N+](=O)[O-])cc1 | n | 10µM | n | n | 14µM | n
Cc1onc(-c2ccccc2Cl)c1C(=O)NC(=S)Nc1ccccc1F | n | u | n | x | 5µM | n
COCC1CCCCN1C(=O)c1cc(COc2ccc3ncccc3c2)on1 (centres undefined) | n | 7.08µM | n | x | n | n
Cc1ccc(CNC(=O)c2ccc3c(c2)NC(=O)C(CS(=O)(=O)Cc2cccc(C)c2)N3)cc1 (centres undefined) | n | x | n | x | x | x
CCOC(=O)c1nnc(-c2ccccc2)nc1Oc1ccc(Cl)cc1 | n | 10µM | u | u | 20µM | u
COc1cc(/C=C/C(=O)c2ccc3c(c2)OCO3)cc(OC)c1OC | 22µM | x | 18µM | u | x | u
COC(=O)/C(=C\c1ccc([N+](=O)[O-])o1)NC(=O)c1ccccc1 | 12.6µM | n | 11.2µM | u | u | u
COc1ccccc1-c1nnc(SCc2ccccn2)n1C | n | n | n | n | n | n
CCOc1ccc(CN(C)C(=O)CNC(=O)c2ccc(Br)o2)cc1OC | n | n | n | n | n | n
COc1cc(S(N)(=O)=O)cc(C(=O)O)c1OC | x | x | x | n | x | n
O=C(O)CCC(=O)NNC(=O)COc1cccc(Cl)c1 | n | n | n | n | n | n
O=C(N/N=C/c1cc(Br)cs1)c1c[nH]c2ccccc12 | n | u | n | x | n | n
CN(CC(=O)Nc1cccc(F)c1)C(=O)c1cn(-c2ccccc2)nc1-c1ccc(F)cc1 | n | x | 22µM | x | x | u
CC1Cc2ccccc2N1C(=S)NC(=O)C1(C)CC1(Cl)Cl (centres undefined) | n | 2.24µM | n | n | 0.631µM | n
Cc1cccc(/C=N/NC(=O)c2ccc(NC(=O)c3ccc(Cl)cc3)cc2)n1 | n | u | 12.6µM | n | n | n
Cc1oc2cc3c(C(=O)N4CCCCC4)c(C)oc3cc2c1C(=O)N1CCCCC1 | n | u | n | n | 2µM | n
Cc1ccc(Sc2ccc([N+](=O)[O-])cc2[N+](=O)[O-])nc1 | n | u | n | x | n | n
SMILES | HepG2 viability | VP16 counter | TGFb SMAD3 inh | ATXN2 expr inh | RORg inh | S2 tox
COc1ccc[n+](CC(=O)c2ccc(F)cc2)c1 | n | x | n | x | x | x
Cc1ccc(C(=O)Nc2cccc(C(F)(F)F)c2)cc1Nc1ccccn1 | n | n | n | u | n | 32µM
C=C(C(=O)c1ccccc1)C(c1ccccc1)C(C)C(=O)c1ccccc1 (centres undefined) | n | 15.8µM | u | n | 2.82µM | x
COc1ccc(C(C)=O)cc1CSc1nnc(C)n1-c1ccccc1 | n | n | n | n | n | n
O=C(NC(=S)N(CC1CCC1)CC1CCCO1)c1cccc([N+](=O)[O-])c1 (centres undefined) | n | 0.28µM | n | x | 56µM | n
CCc1ccc(NCc2cc3ccc(OC)cc3n(CC(=O)Nc3ccccc3C)c2=O)cc1 | n | x | n | n | x | n
Cc1occc1C(=O)N/N=C/C=C\c1ccccc1[N+](=O)[O-] | n | u | n | n | u | u
Cc1ncc(-c2ccnc(Nc3ccc(S(C)(=O)=O)cc3)n2)n1C(C)C | x | x | x | 3.43µM | x | x
Cc1cccc(N2CCN(c3nc4ccccc4c4nnc(C)n34)CC2)c1C | n | x | u | n | x | n
